# Reference: PubChem BioAssay AID651871 (Sanford-Burnham Center for Chemical Genomics, 2012)
# “And” between values parts separate entries of the source, which are not always exact repeats. Equal entries are not always repeated.
# Test system: HL-1
# Assay: protection of cardiomyocytes from stress damage, SAR follow-up, cell-based, panel, H9c2 and HL-1, ATP luminescence, set 2 (AID 651871);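 note: cells exposed to stressor for 2 h before ATP readout; reference of the scale not given here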
# Conditions: H9c2/HL-1 cardiomyocytes, 2-deoxyglucose stress, with 2-deoxyglucose, run 5, at 79 µM (top of the series)
row,SMILES,activity (protection/inhibition)
1,COc1ccc2nc(-c3cc(OC)c(OC)c(OC)c3)cc(C(=O)NCC(=O)Nc3ccc(C(C)=O)cc3)c2c1,55.8%
2,COc1ccc2c(c1OC)C(=O)N1c3ccccc3C(=O)N(Cc3cccc(Cl)c3Cl)C21 (stereo not drawn),43.8% and -9.92%
3,CCOC(=O)c1cccc(NC(=O)CNC(=O)c2cc(-c3cc(OC)c(OC)c(OC)c3)nc3ccccc23)c1,51.1%
